# Screens from PubChem.
# Shh pathway inh = Hedgehog pathway signaling inhibitors, primary screen, luminescence, Shh-LIGHT2 cells, Gli-luciferase; Shh-LIGHT2 Gli-luciferase reporter, 30 h; inhibition, % (test concentration not listed); hit rate 2.1% among 22,000;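 active = mean inhibition across valid replicates above about 65%, limit read from the data; inconclusive = mean under the limit, yet half or more replicates past it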;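 also: pathway switched on by Shh-conditioned medium diluted 1 in 25 in low serum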
# MITF inhib = inhibitors of MITF, primary screen, MITF inhibitor project, cell-based, luminescence; inhibition, % (test concentration not listed); hit rate 0.28% among 37,000; TRPM1 promoter luciferase, 24 h; in the data active = inhibition above about 85%; inconclusive = no clear call, values can overlap the other calls; inactive = below about 68%;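 also: human melanocyte line stably carrying TRPM1 promoter luciferase reporter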
# NOMO-1 viab = NOMO-1 AML cell viability reduction, primary screen, STK33 inhibitor project, CellTiter-Glo luminescence; inhibition, % (test concentration not listed); hit rate 7.5% among 37,000; NOMO-1 AML viability, 72 h; AID 2330, 2010; in the data active = inhibition above about 80%; inconclusive = no clear call, values can overlap the other calls
# * marks the source's active call; other numbers are inactive results; ? = inconclusive; / = no result shown; ! = a repeat was not active. Sampled rows, rich in hits. Any-hit rate of the full collection: about 7.9%.
SMILES,Shh pathway inh,MITF inhib,NOMO-1 viab
O=C(CSc1nc2cc(Cl)ccc2s1)Nc1ccc(I)cc1,/,-4.5,8.2
C[C@@H]1CN([C@H](C)CO)C(=O)Cc2cc(NS(=O)(=O)c3ccc(F)cc3)ccc2O[C@@H]1CN(C)C,5.5,-2.9,-4.2
C[C@@H]1CN([C@H](C)CO)C(=O)c2cccc(NC(=O)C3CCCCC3)c2O[C@@H]1CN(C)Cc1ccc(C(F)(F)F)cc1,-14.9,-5.7,47.0
C[C@H](CO)N1C[C@H](C)[C@H](CN(C)C(=O)Nc2cccc3ccccc23)Oc2c(NC(=O)c3ccc(-c4nccs4)cc3)cccc2C1=O,-24.8,-18.7,-7.2
COc1ccc(NC(=O)C2CC(=O)NC(=Nc3ccccc3)S2)cc1 (stereo not given),/,-9.8,-6.1
O=C(CCCN1C(=O)c2ccccc2C1=O)Nc1ccccc1Cl,/,-25.9,0.4
CCC1c2[nH]c3ccccc3c2CCN1C(=O)c1ccc(Cl)cc1 (stereo not given),-29.5,15.5,84.2*
C[C@H](CO)N1C[C@H](C)[C@H](CN(C)Cc2ccc(Oc3ccccc3)cc2)Oc2c(NC(=O)Nc3ccc(C(F)(F)F)cc3)cccc2C1=O,15.5,10.1,117.4*
C[C@@H]1CN([C@H](C)CO)C(=O)Cc2cc(NC(=O)Cc3cn(C)c4ccccc34)ccc2O[C@@H]1CN(C)C(=O)Nc1ccc(C(F)(F)F)cc1,/,28.5,5.9
C=CCSc1nnc(-c2ccc(C)cc2)o1,-170.1,38.3,10.6
O=C(O)c1ccc(NS(=O)(=O)c2cc3c4c(cccc4c2)C(=O)NC3=O)cc1,22.8,23.9,140.5*
C[C@H]1CN([C@@H](C)CO)C(=O)c2cccc(NS(=O)(=O)c3ccc(F)cc3)c2O[C@@H]1CN(C)S(=O)(=O)c1ccc(Cl)cc1,30.9,-11.5,17.7
Cc1sc2nc3c4ccccc4c(NCC4CCCO4)nn3c(=O)c2c1C (stereo not given),/,-5.1,86.9*
C[C@@H]1CN([C@H](C)CO)C(=O)Cc2cc(NC(=O)Cc3cn(C)c4ccccc34)ccc2O[C@@H]1CN(C)Cc1ccc(C(=O)O)cc1,24.2,5.6,-0.2
C[C@@H]1CN([C@H](C)CO)C(=O)c2cccc(NC(=O)CCCCCC(=O)Nc3ccccc3N)c2O[C@@H]1CN(C)S(=O)(=O)c1ccc(F)cc1,/,-9.3,72.4
Nc1nc(Cl)nc2c1ncn2C1OC(CO)[C@H](O)[C@H]1F (stereo not given in full),19.2,29.1,96.6*
COc1ccccc1OCC(=O)Nc1cccc(-c2nc3ccccc3s2)c1,/,-4.2,9.8
Cn1nnnc1SCC(=O)Nc1cccc(Cl)c1Cl,/,-14.6,-4.5
Cc1ccc(S(=O)(=O)N(C)C[C@H]2Oc3c(NC(=O)Nc4ccccc4)cccc3C(=O)N([C@H](C)CO)C[C@@H]2C)cc1,-25.2,0.7,27.6
COc1ccc(C(NC(=O)c2cccnc2)c2cc(Cl)c3cccnc3c2O)cc1OC (stereo not given),/,52.9,108.9*
C[C@@H]1CN([C@H](C)CO)C(=O)c2cc(NC(=O)Nc3ccc4c(c3)OCO4)ccc2O[C@H]1CN(C)Cc1ccncc1,/,0.6,-5.6
C[C@@H]1CN([C@H](C)CO)C(=O)c2cccc(NC(=O)NC3CCCCC3)c2O[C@@H]1CN(C)Cc1ccc(-c2ccccc2)cc1,-17.2,10.0,37.3
COC(=O)c1cc(OC)c(OC)cc1NC(=O)C(C)Oc1ccccc1C (stereo not given),/,34.7,0.8
C[C@H](CO)N1C[C@H](C)[C@H](CN(C)Cc2ccc(Oc3ccccc3)cc2)Oc2ccc(NS(=O)(=O)c3ccccc3)cc2CC1=O,-15.3,1.7,96.5*
Cc1cccnc1NC(=O)COc1ccc(Cl)cc1Cl,/,5.4,43.1
SMILES,Shh pathway inh,MITF inhib,NOMO-1 viab
CC1CCC2(C)C(CC(O)C(O)C2(O)CO)C1(C)CCc1ccoc1 (stereo not given),-3.5,-14.1,17.0
O=C1c2ccccc2C(=O)N1CCC12CC3CC(CC(C3)C1)C2,/,-0.5,24.1
C[C@H](CO)N1C[C@H](C)[C@@H](CN(C)Cc2ccc(Oc3ccccc3)cc2)Oc2c(NC(=O)c3cnccn3)cccc2C1=O,53.3,1.1,105.6*
CC1(C)CC(=O)C2=C(C1)NC(SCC(=O)Nc1ccccc1)=C(C#N)C2c1ccco1 (stereo not given),/,-22.2,43.7
COc1ccccc1CCNC(=O)c1cc(-c2ccc(C)o2)nc2ccccc12,/,-3.0,24.6
C[C@@H]1CN([C@@H](C)CO)C(=O)c2cccc(NC(=O)Nc3ccc(C(F)(F)F)cc3)c2O[C@H]1CN(C)Cc1ccc(C(=O)Nc2ccccc2N)cc1,/,30.0,128.0*
C[C@H]1CN([C@@H](C)CO)C(=O)Cc2cc(NC(=O)Cc3cn(C)c4ccccc34)ccc2O[C@H]1CN(C)Cc1ccc2c(c1)OCO2,-13.7,3.3,26.1
COc1ccccc1C(=O)Nc1sc2c(c1C(=O)NCc1ccco1)CCCC2,/,-5.7,91.1*
COc1ccc(OC(C)C(=O)Nc2cc(C)ccc2OC)cc1 (stereo not given),/,13.2,9.7
COc1cc(NS(=O)(=O)c2ccc(NC(=O)c3csc(C)c3)cc2)nc(OC)n1,/,9.9,3.9
CC1=CC(C)C2COC(c3ccccc3OCc3ccccc3)C1C2C (stereo not given),-23.6,15.2,52.7
C[C@@H]1CN([C@H](C)CO)C(=O)c2cc(NC(=O)CCC(F)(F)F)ccc2O[C@@H]1CN(C)Cc1ccc(C(=O)Nc2ccccc2N)cc1,/,15.3,104.2*
O=C(O)CCn1cc(C(F)(F)F)ccc1=O,4.3,1.9,-4.4
COc1ccc(OC)c(C(=O)c2coc3ccc(O)cc23)c1,19.9,-4.8,135.9*
C[C@@H]1CN([C@@H](C)CO)C(=O)c2cc(NC(=O)Nc3ccc4c(c3)OCO4)ccc2O[C@H]1CN(C)C(=O)Nc1ccc(C(F)(F)F)cc1,-5.1,17.4,39.2
Cc1ccc(O)c(NC(=O)CCN2C(=O)c3ccccc3C2=O)c1,/,-14.4,8.4
C[C@H](CO)N1C[C@H](C)[C@H](CN(C)Cc2ccc(C(F)(F)F)cc2)Oc2c(NC(=O)CCCCCC(=O)Nc3ccccc3N)cccc2C1=O,/,8.0,114.6*
Cc1ccc(S(=O)(=O)N(C)C[C@@H]2Oc3c(NC(=O)c4nc5ccccc5s4)cccc3C(=O)N([C@@H](C)CO)C[C@H]2C)cc1,9.3,29.7,38.2
COc1ccc(-n2nnnc2SCC(=O)Nc2cc(C)c(Cl)cc2OC)cc1,/,42.5,92.2*
O[C@H]1[C@H]2c3cc4c(cc3CN3CCC(=C[C@@H]1O)[C@H]23)OCO4,83.1*,62.4,142.0*
Cc1cc(NC(=O)CSc2nc3ccccc3[nH]2)ccc1Cl,/,-12.6,44.7
Cc1ccc(-n2c(C)nnc2SCC(=O)Nc2cccc(C(F)(F)F)c2)cc1,/,-8.1,-7.5
C[C@H]1CN([C@@H](C)CO)C(=O)Cc2cc(NC(=O)CCC(F)(F)F)ccc2O[C@@H]1CN(C)Cc1ccc(Oc2ccccc2)cc1,-38.3,8.2,64.9
